Measured values: PubChem BioAssay AID2435 (The Scripps Research Institute Molecular Screening Center, 2010)
The campaign covered roughly 320,000 compounds. About 1,000 (0.31%) were called active. What follows is part of a selection rich in actives, with near analogues and random picks from the rest. Unmarked numbers belong to inactive results.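 How the source made its calls: active means activation above the mean of all tested compounds plus 3 SD, cutoff set per screening run (cut at about 20% in these data); inactive means the rest.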

What follows are compounds tested against Oxytocin receptor (Homo sapiens) (UniProt P30559) (assay: oxytocin receptor activation by calcium flux – fluorescence, CHO-OTR cells, Fluo-8 calcium, primary screen (AID 2435;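 further: peak over basal fluorescence ratio from a 100 s FLIPR kinetic read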)). Settings: Fluo-8 calcium fluorescence, at 3 µM, stronger effect = higher value.
Sequence of Oxytocin receptor (Homo sapiens) (P30559 whole entry, looked up): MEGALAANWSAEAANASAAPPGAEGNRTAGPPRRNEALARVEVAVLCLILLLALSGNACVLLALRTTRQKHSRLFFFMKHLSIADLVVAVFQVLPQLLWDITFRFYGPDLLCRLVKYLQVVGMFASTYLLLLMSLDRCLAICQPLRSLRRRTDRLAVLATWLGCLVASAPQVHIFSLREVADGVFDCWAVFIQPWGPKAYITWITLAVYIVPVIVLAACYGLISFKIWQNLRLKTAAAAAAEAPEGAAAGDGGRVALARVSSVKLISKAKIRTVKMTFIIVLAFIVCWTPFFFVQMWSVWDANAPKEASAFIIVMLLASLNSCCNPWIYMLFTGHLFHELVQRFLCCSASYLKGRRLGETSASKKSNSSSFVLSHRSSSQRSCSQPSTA
For `CC(Cc1ccccc1)NC=O` (stereo not given), the activation was -0.34%. For `O=C(c1cc2nc(-c3ccccc3)cc(-c3ccccc3)n2n1)N1CCC2(CC1)OCCO2`, the activation was -2.27%. With `CC(Cc1ccccc1)NCCC(c1ccccc1)c1ccccc1` (stereo not given) the activation was 23.9% (active). In the case of `CC(=O)NC(=O)NC(C)Cc1ccccc1` (stereo not given), the activation is reported as -0.72%. Compound `O=C(Cc1ccc(Cl)cc1)NCCN1CCN(C(=O)Cc2ccc(Cl)cc2)CC1` has an activation of 1.31%.
